# Results filed as inconclusive are left out. The source made the active and inactive calls. Calls follow the shape of the dose curve; as a rule, active = well fitted activation curve with a large enough effect in the repeat runs; inconclusive = weak or mixed curves; inactive = no such curve, though single readings can be large or run the other way.
# Assay: qHTS assay for small molecules that induce genotoxicity in human embryonic kidney cells expressing luciferase-tagged ATAD5 (AID 651632); also: nearly all actives have a fitted effect of over 15% in size
# Settings: HEK293T ATAD5-luciferase induction, 16 h; series mostly up to 83.3 µM; activation: at the top concentration
# Excerpt: U.S. Tox21 Program National Center for Advancing Translational Sciences [NCATS] NIH Chemical Genomics Center [NCGC] U.S. Environmental Protection Agency [EPA] National Institutes of Environmental Health Sciences [NIEHS] National Toxicology Program [NTP] U.S. Food and Drug Administration [FDA] Tox21 Assay Overview: As cancer cells divide rapidly and during every cell division they need to duplicate their genome by DNA replication. The failure to do so results in the cancer cell death. Based on this concept, many chemotherapeutic agents were developed but have limitations such as low efficacy and severe side effects etc. A new cell based assay was developed to find the compounds that effectively block DNA replication either by directly damaging DNA or by inhibiting other cellular mechanisms. Enhanced Level of Genome Instability Gene 1 (ELG1; human ATAD5) protein levels increase in response to various types of DNA damage. Using a luciferase reporter-gene tagged with ATAD5, a cell-based assay [developed by Kyungjae Myung, NHGRI, NIH] was used to measure the induction of ATAD5 in human embryonic kidney cells (HEK293T). So, increase in luciferase activity can be used to identify the compounds that cause genetic stress.
# Tox21 Assay Protocol Summary: For genotoxicity screening, 2,000 cells in 5 uL/well were dispensed into white, solid-bottom 1536-well plates using a Multidrop Combi (Thermo Scientific) dispenser. Following transfer of 23 nL compound or DMSO vehicle by a pin tool, the plates were incubated 16 hr at 37C and 5% CO2. 5 ul Amplite (AAT Bioquest, Inc.) was then added to each plate and following 30 min incubation at room temperature, luciferase activity was quantified on a ViewLux CCD-based plate reader.
# % is scaled to controls: 0 for no effect and ±100 for the full control effect.
SMILES,Potency,activation
CN(C)c1ccc(C(=C2C=CC(=[N+](C)C)C=C2)c2ccc(N(C)C)cc2)cc1,inactive,–
O=C(/C=C/c1ccccc1)OC/C=C/c1ccccc1,–,1.66% (inactive)
CC[N+](CC)(CC)CCOc1ccc(/C=C/c2ccccc2)cc1,inactive,–
O=C(O)CCN(C1(C(=O)NO)CCCC1)S(=O)(=O)c1ccc(Oc2ccc(F)cc2)cc1,–,-1.02% (inactive)
O=C(O)c1ccc2cc(C(=O)O)ccc2c1,–,-0.717% [at 95.3 µM] (inactive)
CC(C)(C)NSc1nc2ccccc2s1,–,-0.913% [at 95.3 µM] (inactive)
O=C(O)Cc1ccccc1Nc1c(Cl)cccc1Cl,inactive,–
CN(C)Cc1cc(C(C)(C)C)c(O)c(C(C)(C)C)c1,–,-5.53% (inactive)
Cc1cc(C(C#N)c2ccc(Cl)cc2)c(Cl)cc1NC(=O)c1cc(I)cc(I)c1O (stereo not given),–,-12.9% (inactive)
FC(F)(F)c1cccc(Cl)c1,–,0.651% (inactive)
OC[C@H]1O[C@H](O[C@H]2O[C@H](CO)[C@@H](O)[C@H](O)[C@H]2O)[C@H](O)[C@@H](O)[C@@H]1O,–,-0.369% [at 95.3 µM] (inactive)
COc1cc(C)ccc1O,–,2.32% (inactive)
O=S(=O)(O)c1ccc(Nc2nc(Nc3ccc(/C=C/c4ccc(Nc5nc(Nc6ccc(S(=O)(=O)O)cc6)nc(N(CCO)CCO)n5)cc4S(=O)(=O)O)c(S(=O)(=O)O)c3)nc(N(CCO)CCO)n2)cc1,–,-1.03% (inactive)
COC(C)=O,inactive,–
CCCCOC(=O)CO,–,-1.11% (inactive)
CCOC(=O)Cn1cccc1-c1nc(-c2ccc(OC)cc2)c(-c2ccc(OC)cc2)s1,–,2.83% (inactive)
NC[C@H]1O[C@H](O[C@H]2[C@H](O[C@@H]3O[C@H](CO)[C@@H](O)[C@H]3O)C(O)[C@H](N)C[C@@H]2N)[C@H](N)[C@@H](O)[C@@H]1O (stereo not given in full),–,-6.31% [at 39.1 µM] (inactive)
Cc1cc(C(C)(C)C)cc(C)c1CC1=NCCN1,–,-4.67% [at 39.1 µM] (inactive)
CCCCOC(=O)CC,–,0.548% (inactive)
COc1c(C)c2c(c(O)c1C/C=C(\C)CCC(=O)OCCN1CCOCC1)C(=O)OC2,–,-6.72% (inactive)

SMILES,Potency,activation
Nc1cc(Cl)c(O)c(Cl)c1,–,4.87% (inactive)
CCC(C)(CCC(C)C)C(=O)[O][Sn]([CH3])([CH3])[O]C(=O)C(C)(CC)CCC(C)C (stereo not given),–,-4.68% (inactive)
COc1cccc(OC)c1C(=O)O,–,4.69% (inactive)
CCc1oc2ccccc2c1C(=O)c1cc(I)c(O)c(I)c1,–,-12.6% (inactive)
O=C1CCc2cc(OCCCCc3nnnn3C3CCCCC3)ccc2N1,–,3.58% (inactive)
O=c1c(O)c(-c2ccc(O)cc2O)oc2cc(O)cc(O)c12,–,1.7% (inactive)
CC(C)(c1cc(Br)c(OCC(Br)CBr)c(Br)c1)c1cc(Br)c(OCC(Br)CBr)c(Br)c1 (stereo not given),–,2.64% (inactive)
CC(=O)CC(=O)Nc1ccc(S(=O)(=O)O)cc1,–,-3.27% (inactive)
C/C=C/C=C/COC(=O)C(C)C,–,5.72% (inactive)
CCc1cccc(CC)c1NC(=O)CN(CC(=O)O)CC(=O)O,–,1.92% [at 39.1 µM] (inactive)
C#CC1(O)CC[C@H]2[C@@H]3CCC4=CCCC[C@@H]4[C@H]3CC[C@@]21C (stereo not given in full),inactive,–
Cc1nc2n(c(=O)c1CCN1CCC(c3noc4cc(F)ccc34)CC1)CCCC2,–,-1.56% (inactive)
C=Cc1ccccc1C=C,–,-2.1% [at 260 µM] (inactive)
OC1CCCc2ccccc21 (stereo not given),–,1.08% [at 95.3 µM] (inactive)
C=CCCC(=O)/C=C/C1C(C)=CCCC1(C)C (stereo not given),–,-1.76% (inactive)
OC/C=C/CO,–,-0.788% (inactive)
CCN1C(=O)c2ccccc2C1Nc1ccc(OCCN2CCCCC2)cc1 (stereo not given),–,0.875% (inactive)
O=C1CCCCCCCCCCCCCCCO1,–,-3.52% (inactive)
CC/C=C\CCCCCO,–,3.29% (inactive)
O=S(=O)(O)c1ccccc1/C=C/c1ccc(-c2ccc(/C=C/c3ccccc3S(=O)(=O)O)cc2)cc1,–,2.85% (inactive)

# From PubChem BioAssay (Tox21)
